Molecules are shown by their SMILES. Values joined by “and” are separate entries in the source; they are usually repeats but may differ in a detail not shown here. Equal values may be shown once. Out of some 350,000 compounds screened, about 6,000 (1.7%) were called active. Roughly 5% stayed inconclusive and do not appear here. Cut-off read from the data, not from the text of the source: active = CPE inhibition above about 20% (passing the limit was not always enough); inconclusive = no clear call, values can overlap the other calls; tested in BHK-21 cells. The sample as a whole holds a higher share of actives than the screen did. More than one record can exist for a structure, and the calls need not agree.

The test in a line: inhibitors of DENV2 cytopathic effect, primary screen, cell-based, plate reader, single concentration (AID 651640).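 Note: 0% = median of neutral control wells and 100% = median of positive control wells.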 Conditions: DENV2-infected cells, cytopathic effect rescue, at 9.99 µM, stronger effect = higher value.
For the compound `C[C@@H]1CN([C@@H](C)CO)C(=O)c2cc(-c3ccccc3F)cnc2O[C@H]1CN(C)C(=O)C1CC1`, the CPE inhibition is -2.29% (inactive).

In the case of `O=C(C1CCCCC1)N1CC(=O)N2[C@H](CO)[C@H](c3ccc(Br)cc3)[C@H]2C1`, the CPE inhibition is -9.75% (inactive).

As for `COc1cccc(S(=O)(=O)Nc2ccc3c(c2)C(=O)N(C)C[C@@H](OC)[C@@H](C)CN[C@@H](C)CO3)c1`, the CPE inhibition is 2.43% (inactive).

In the case of `COc1ccc(S(=O)(=O)N2C[C@@H](O)COC[C@H]3O[C@@H](CC(=O)NCCN4CCCCC4)CC[C@@H]32)cc1`, the CPE inhibition was 2.39% (inactive).

As to `O=C(C[C@@H]1CC[C@H](NC(=O)Cc2ccccn2)[C@H](CO)O1)NCCc1ccncc1`, the CPE inhibition is 1.65% (inactive).

For the compound `CN1c2ccc(-c3cccc(C#N)c3)cc2[C@@H]2[C@@H](CCN2C(=O)C2CCC2)[C@@H]1CO`, the CPE inhibition was -11% (inactive).

Consider `C[C@H]1CN([C@@H](C)CO)C(=O)c2cccc(NC(=O)c3cnccn3)c2O[C@H]1CN(C)C(=O)Nc1ccccc1`, for which the CPE inhibition was 28.3% (active).

Take `COCC(=O)N1CC2(C1)[C@@H](c1ccc(-c3cccc(F)c3)cc1)[C@@H](CO)N2C(=O)COC`: the CPE inhibition was -4.52% (inactive).

In the case of `COc1cccc(-c2ccc([C@H]3[C@H](CO)N4CCCCN(S(=O)(=O)c5cccs5)C[C@@H]34)cc2)c1`, the CPE inhibition was -2.61% (inactive).

As for `COCC(=O)N(C)C[C@H]1Oc2cc(Br)ccc2S(=O)(=O)N([C@H](C)CO)C[C@H]1C`, the CPE inhibition is 21.7% (inactive) and 31.3% (active).

`CCS(=O)(=O)N1CC2(CN(Cc3cc(F)ccc3F)[C@@H](CO)c3c2c2ccc(OC)cc2n3C)C1`: the CPE inhibition was -8.85% (inactive).

In the case of `Cc1ccc(CN2CC(N3CCC(Cc4ccccc4)CC3)CS2(=O)=O)cc1` (stereo unspecified), the CPE inhibition was -8.76% (inactive).

Regarding `N#C[C@@H]1[C@@H](c2ccc(-c3ccccc3F)cc2)[C@@H](CO)N1C(=O)c1ccccn1`, the CPE inhibition is -0.879% (inactive).

With `CN(C)CC(=O)N1[C@H](C(=O)NC2CCC2)[C@@H](CO)[C@@H]2Cn3c(ccc(-c4ccc(F)cc4)c3=O)[C@@H]21`, the CPE inhibition was 2.93% (inactive).

Take `CC1(C)CC(=O)C=C(c2ccc(Cl)c(C(F)(F)F)c2)C1`: the CPE inhibition is 1.16% (inactive).

Regarding `Cc1noc(C)c1CCC(=O)N1CCCC(CO)(Cc2ccccc2)C1` (stereo unspecified), the CPE inhibition is 7.18% (inactive).

Turning to `CC1(Cc2cccc(C#N)c2)C(=O)Nc2ccc(-c3cccc(C(F)(F)F)c3)cc21` (stereo unspecified), the CPE inhibition was 94.5% (active).

For `COc1ccc2c3c(n(C)c2c1)[C@H](CO)N(CC1CCCCC1)CC31CCN(Cc2nccs2)CC1`, the CPE inhibition is 22.7% (active).

Regarding `CCOC(=O)NNc1cc(C(F)(F)F)ccn1`, the CPE inhibition is -1.25% (inactive).

As for `C/C=C/c1ccc([C@@H]2[C@@H](CN(C)C(C)=O)N(C(=O)C3CC3)[C@H]2CO)cc1`, the CPE inhibition is 41.4% (active).

Consider `CCOc1ccccc1Nc1ccc(C(=O)O)cc1[N+](=O)[O-]`, for which the CPE inhibition was 2.94% (inactive).

Consider `O=C(Cc1ccncc1)N1C[C@@H]2N[C@H](C1)C2c1ccc(-c2ccc(F)cc2)cc1` (stereo partly specified), for which the CPE inhibition was 21.5% (active).

For `CC(=O)N(C)C[C@@H]1Oc2ncc(C#Cc3ccc(F)cc3)cc2C(=O)N([C@H](C)CO)C[C@@H]1C`, the CPE inhibition is 28.5% (active).

Turning to `C/C=C/c1cccc(-c2nc(C(=O)NCCN3CCCCC3)cc3c2[C@@H](CCO)N([S@](=O)C(C)(C)C)C3)c1`, the CPE inhibition was 8.26% (inactive).

As to `O=C(C[C@H]1CC[C@@H]2[C@H](COC[C@H](O)CN2S(=O)(=O)c2ccc(Cl)cc2)O1)N[C@@H]1CCN(Cc2ccccc2)C1`, the CPE inhibition was -1.97% (inactive).

`C[C@H](CO)N1C[C@H](C)[C@H](CN(C)Cc2ccc(-c3ccccc3)cc2)Oc2ccc(NC(=O)Nc3ccc(F)cc3)cc2CC1=O`: the CPE inhibition is 33.6% (active).

On to `C[C@@H]1CN([C@H](C)CO)C(=O)c2cc(NC(=O)C3CCCCC3)ccc2O[C@@H]1CN(C)CC1CCCCC1`, for which the CPE inhibition is 22.8% (active).

Consider `CO[C@@H]1CN(C)C(=O)c2cc(NC(=O)c3ccccc3)ccc2OC[C@H](C)N(C(=O)CN(C)C)C[C@H]1C`, for which the CPE inhibition was -4.5% (inactive).

As for `COc1ccc(NC(=O)Nc2ccc3c(c2)C(=O)N([C@@H](C)CO)C[C@@H](C)[C@@H](CN(C)S(=O)(=O)c2ccc(C)cc2)OCCCC[C@H](C)O3)cc1`, the CPE inhibition was -2.48% (inactive).

With `CO[C@@H]1CN(C)C(=O)c2cc(NC(=O)C3CC3)ccc2OC[C@H](C)N(C(=O)CN2CCOCC2)C[C@@H]1C`, the CPE inhibition was -10.9% (inactive) and -2.35% (inactive).

In the case of `CCNC(=O)Nc1ccc2c(c1)C(=O)N(C)[C@@H]1CC[C@@H](CC(=O)NCCOC)O[C@@H]1CO2`, the CPE inhibition is -6.67% (inactive).

With `O=C(C[C@@H]1CC[C@H](NS(=O)(=O)c2cccc(F)c2)[C@H](CO)O1)N1CCCCC1`, the CPE inhibition was -2.32% (inactive).

For the compound `CC(C)CC#Cc1cnc2c(c1)C(=O)N([C@@H](C)CO)C[C@H](C)[C@@H](CN(C)C(=O)c1ccc(F)cc1)O2`, the CPE inhibition is -4.54% (inactive).

In the case of `C[C@H](CO)N1C[C@H](C)[C@@H](CN(C)Cc2ccc(C(F)(F)F)cc2)Oc2ccc(NC(=O)Cn3cnnn3)cc2CC1=O`, the CPE inhibition is 7.25% (inactive).

Take `N#Cc1c(-c2ccccc2)nc(SCc2cccc(C(F)(F)F)c2)[nH]c1=O`: the CPE inhibition is -3.77% (inactive).

Take `Cc1ccc(-c2ccc(CN3C(C)C(=O)N(Cc4cn(CCC5OCCCO5)nn4)CCS3(=O)=O)cc2)cc1` (stereo unspecified): the CPE inhibition is 86.5% (active).

For the compound `CO[C@H]1CN(C)C(=O)c2ccc(NC(=O)c3cccc(F)c3)cc2OC[C@H](C)N(CC2CC2)C[C@@H]1C`, the CPE inhibition was -4.07% (inactive).

Regarding `CCC(=O)N1C[C@H](C)[C@H](OC)CN(C)C(=O)c2ccc(NS(C)(=O)=O)cc2OC[C@H]1C`, the CPE inhibition is -1.33% (inactive).

As to `O=C(COc1ccc2c3c(c(=O)oc2c1)CCCC3)NCC(O)c1ccccc1` (stereo unspecified), the CPE inhibition was 3.96% (inactive).

In the case of `CN1c2ccc(-c3cccc(C#N)c3)cc2[C@@H]2[C@@H](CCN2C(=O)NC2CCCCC2)[C@@H]1CO`, the CPE inhibition was -19.7% (inactive).

In the case of `CC(C)(O)C#Cc1ccc([C@H]2[C@@H](CO)N3CCCCN(C(=O)c4ccncc4)C[C@H]23)cc1`, the CPE inhibition is 0.094% (inactive).

The values above are taken from PubChem BioAssay AID651640 (Broad Institute, 2012).
